From PubChem BioAssay AID1159580 (chemical genetic matrix, 2015)
“And” between values parts separate entries of the source, which are not always exact repeats. Identical values can stand only once. Out of some 5,500 compounds screened, about 2,000 (36%) were called active. Roughly 18% stayed inconclusive and do not appear here. No stated cut-off is given here; in the data, active means normalized growth mostly below about 0.91 (no sharp cut-off); inconclusive means no clear call, values can overlap the other calls; inactive means mostly above about 0.92. Some of the results follow.

Experiment: chemical genetic growth profiling, strain panel (AID 1159580);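 further: tested at 20 µM; growth read once vehicle control cultures reached saturation at 30 °C; 1 = growth at the plate median or of vehicle wells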
Conditions: S. cerevisiae deletion strains, growth OD
[1] = locus YAL013W, strain DEP1, stronger effect = lower value
[2] = locus YBR229C, strain ROT2, stronger effect = lower value
[3] = locus YCL061C, strain MRC1, stronger effect = lower value
[4] = locus YDL101C, strain DUN1, stronger effect = lower value
[5] = locus YEL061C, strain CIN8, stronger effect = lower value
[6] = locus YHR030C, strain SLT2, stronger effect = lower value
[7] = locus YJL187C, strain SWE1, stronger effect = lower value
[8] = locus YJR043C, strain POL32, stronger effect = lower value
[9] = locus YJR075W, strain HOC1, stronger effect = lower value
[10] = locus YLR039C, strain RIC1, stronger effect = lower value
[11] = locus YLR262C, strain YPT6, stronger effect = lower value
[12] = locus YMR307W, strain GAS1, stronger effect = lower value
[13] = locus YNL128W, strain TEP1, stronger effect = lower value
[14] = locus YPL241C, strain CIN2, stronger effect = lower value

Measured: normalized growth

COc1ccc(/C=C2\CC/C(=C\c3ccc(OC)c(OC)c3)C2=O)cc1OC
inactive: [1] 0.988 | [2] 0.998 | [3] 0.996 | [4] 0.974 | locus YDL134C, strain PPH21, stronger effect = lower value 1.02 | locus YDR150W, strain NUM1, stronger effect = lower value 0.904 | [5] 0.986 | locus YGR078C, strain PAC10, stronger effect = lower value 0.978 | locus YGR229C, strain SMI1, stronger effect = lower value 1 | [6] 0.902 | locus YHR087W, strain rtc3, stronger effect = lower value 0.977 | [7] 1.01 | [8] 0.966 | [9] 1.03 | [10] 0.936 | locus YLR058C, strain SHM2 (second series), stronger effect = lower value 1.01 | locus YLR085C, strain ARP6, stronger effect = lower value 0.989 | [11] 0.964 | locus YML094W, strain GIM5, stronger effect = lower value 1.03 | locus YMR219W, strain ESC1, stronger effect = lower value 0.995 | locus YMR263W, strain SAP30, stronger effect = lower value 0.973 | [12] 0.817 | [13] 0.997 | locus YNL153C, strain GIM3, stronger effect = lower value 0.989 | locus YNL298W, strain CLA4 (second series), stronger effect = lower value 0.987 | locus YNL322C, strain KRE1, stronger effect = lower value 0.999 | locus YNR030W, strain Alg12, stronger effect = lower value 0.974 | locus YPL055C, strain LGE1, stronger effect = lower value 0.907 | [14] 0.974 | locus YPR135W, strain CTF4, stronger effect = lower value 0.919

COc1ccc2c(c1)OC/C(=C/c1ccc(OC)c(OC)c1)C2=O
active: locus YAL026C, strain drs2, stronger effect = lower value 0.891 | locus YBR009C, strain hhf1, stronger effect = lower value 0.803 | locus YBR023C, strain chs3, stronger effect = lower value 0.882 | locus YBR231C, strain swc5, stronger effect = lower value 0.88 | locus YCL011C, strain gbp2, stronger effect = lower value 0.905 | locus YCL016C, strain dcc1, stronger effect = lower value 0.856 | [3] 0.887 | locus YCL069W, strain vba3, stronger effect = lower value 0.873 | locus YDR137W, strain rgp1, stronger effect = lower value 0.682 | locus YDR162C, strain NBP2, stronger effect = lower value 0.833 | locus YDR318W, strain mcm21, stronger effect = lower value 0.894 | locus YDR335W, strain msn5, stronger effect = lower value 0.899 | locus YDR392W, strain spt3, stronger effect = lower value 0.212 | locus YDR502C, strain sam2, stronger effect = lower value 0.893 | locus YEL003W, strain gim4, stronger effect = lower value 0.893 | locus YEL061C, strain CIN8 (second series), stronger effect = lower value 0.863 | [5] 0.911 | locus YER155C, strain BEM2 (second series), stronger effect = lower value 0.625 | locus YGL086W, strain mad1, stronger effect = lower value 0.9 | locus YGL240W, strain doc1, stronger effect = lower value 0.852 | locus YGL253W, strain hxk2, stronger effect = lower value 0.764 | locus YHR129C, strain ARP1, stronger effect = lower value 0.867 | locus YHR142W, strain chs7, stronger effect = lower value 0.668 | locus YIL066C, strain RNR3, stronger effect = lower value 0.832 | locus YJL095W, strain BCK1 (second series), stronger effect = lower value 0.864 | locus YJL164C, strain tpk1, stronger effect = lower value 0.852 | locus YJL166W, strain qcr8, stronger effect = lower value 0.756 | locus YKL160W, strain elf1, stronger effect = lower value 0.758 | locus YKR001C, strain vps1, stronger effect = lower value 0.861 | locus YLL001W, strain dnm1, stronger effect = lower value 0.845 | locus YLR027C, strain aat2, stronger effect = lower value 0.914 | locus YLR221C, strain rsa3, stronger effect = lower value 0.886 | locus YLR262C, strain YPT6 (second series), stronger effect = lower value 0.682 | locus YLR268W, strain sec22, stronger effect = lower value 0.852 | locus YLR320W, strain mms22, stronger effect = lower value 0.71 | locus YLR330W, strain CHS5, stronger effect = lower value 0.838 | locus YLR418C, strain cdc73, stronger effect = lower value 0.621 | locus YMR058W, strain fet3, stronger effect = lower value 0.87 | locus YMR205C, strain PFK2, stronger effect = lower value 0.68 | locus YNL071W, strain lat1, stronger effect = lower value 0.38 | locus YNL307C, strain MCK1, stronger effect = lower value 0.412 | locus YOR083W, strain WHI5, stronger effect = lower value 0.852 | locus YOR106W, strain vam3, stronger effect = lower value 0.842 | locus YOR184W, strain ser1, stronger effect = lower value 0.805 | locus YOR270C, strain vph1, stronger effect = lower value 0.686 | locus YOR290C, strain snf2, stronger effect = lower value 0.813 | locus YPL051W, strain arl3, stronger effect = lower value 0.852 | locus YPL078C, strain atp4, stronger effect = lower value 0.793 | locus YPL106C, strain sse1, stronger effect = lower value 0.841 | locus YPL240C, strain hsp82, stronger effect = lower value 0.87 | locus YPR163C, strain tif3, stronger effect = lower value 0.726
0.733 (active) and 0.959 (inactive): locus YJL095W, strain BCK1, stronger effect = lower value
inactive: [1] 1.01 | locus YAL021C, strain ccr4, stronger effect = lower value 0.997 | locus YAL030W, strain snc1, stronger effect = lower value 0.986 | locus YBL061C, strain skt5, stronger effect = lower value 1 | locus YBR021W, strain FUR4, stronger effect = lower value 0.873 | locus YBR171W, strain sec66, stronger effect = lower value 0.978 | [2] 0.981 | locus YBR279W, strain paf1, stronger effect = lower value 0.946 | locus YCL029C, strain bik1, stronger effect = lower value 0.943 | locus YCR088W, strain abp1, stronger effect = lower value 0.98 | locus YDL005C, strain med2, stronger effect = lower value 1.02 | locus YDL035C, strain GPR1, stronger effect = lower value 0.978 | locus YDL040C, strain nat1, stronger effect = lower value 0.974 | locus YDL074C, strain BRE1, stronger effect = lower value 0.928 | [4] 0.95 | locus YDL185W, strain tfp1, stronger effect = lower value 0.987 | locus YDL192W, strain arf1, stronger effect = lower value 0.944 | locus YDR001C, strain nth1, stronger effect = lower value 0.983 | locus YDR069C, strain doa4, stronger effect = lower value 1.01 | locus YDR101C, strain arx1, stronger effect = lower value 0.963 | locus YDR159W, strain sac3, stronger effect = lower value 0.874 | locus YDR195W, strain ref2 1.1 | locus YDR297W, strain sur2, stronger effect = lower value 0.943 | locus YDR334W, strain swr1, stronger effect = lower value 0.974 | locus YDR388W, stronger effect = lower value 0.958 | locus YEL037C, strain rad23, stronger effect = lower value 0.984 | locus YER015W, strain faa2, stronger effect = lower value 0.936 | locus YER016W, strain bim1, stronger effect = lower value 1.03 | locus YER110C, stronger effect = lower value 0.945 | locus YER111C, strain swi4, stronger effect = lower value 1.01 | locus YER155C, strain BEM2, stronger effect = lower value 0.962 | locus YER167W, strain BCK2, stronger effect = lower value 0.947 | locus YFR010W, strain ubp6, stronger effect = lower value 0.986 | locus YGL078C, strain dbp3, stronger effect = lower value 0.976 | locus YGL167C, strain pmr1, stronger effect = lower value 1.06 | locus YGL173C, strain kem1, stronger effect = lower value 0.984 | locus YGL227W, strain vid30, stronger effect = lower value 0.986 | locus YGL248W, strain PDE1, stronger effect = lower value 0.916 | locus YGR135W, strain pre9, stronger effect = lower value 0.914 | locus YGR252W, strain gcn5, stronger effect = lower value 0.799 | locus YHR013C, strain ard1, stronger effect = lower value 0.862 | locus YHR027C, strain rpn1, stronger effect = lower value 0.979 | locus YHR079C, strain IRE1 (second series), stronger effect = lower value 0.979 | locus YHR079C, strain IRE1, stronger effect = lower value 0.952 | locus YHR094C, strain hxt1, stronger effect = lower value 0.969 | locus YHR200W, strain rpn10, stronger effect = lower value 0.969 | locus YIL073C, strain SPO22, stronger effect = lower value 0.833 | locus YIL125W, strain kgd1, stronger effect = lower value 0.973 | locus YIR030C, strain dcg1, stronger effect = lower value 0.978 | locus YJL092W, strain hpr5, stronger effect = lower value 0.97 | locus YJL115W, strain asf1, stronger effect = lower value 0.98 | locus YJL129C, strain trk1, stronger effect = lower value 0.929 | locus YJL134W, strain LCB3, stronger effect = lower value 0.996 | locus YJL154C, strain vps35, stronger effect = lower value 0.993 | locus YJL168C, strain set2, stronger effect = lower value 0.965 | locus YJL187C, strain SWE1 (second series), stronger effect = lower value 0.937 | [7] 0.973 | [8] 0.915 | locus YJR066W, strain TOR1, stronger effect = lower value 0.903 | [9] 0.955 | locus YKL009W, strain mrt4, stronger effect = lower value 0.973 | locus YKL068W, stronger effect = lower value 1.02 | locus YKL085W, strain MDH1 (second series), stronger effect = lower value 0.98 | locus YKL085W, strain MDH1, stronger effect = lower value 0.98 | locus YKL190W, strain CNB1, stronger effect = lower value 0.982 | locus YKR026C, strain gcn3, stronger effect = lower value 0.984 | locus YKR091W, strain srl3, stronger effect = lower value 0.979 | locus YLL026W, stronger effect = lower value 0.979 | locus YLL041C, strain sdh2, stronger effect = lower value 1.01 | [10] 0.727 | locus YLR058C, strain SHM2, stronger effect = lower value 0.949 | locus YLR102C, strain apc9, stronger effect = lower value 0.974 | locus YLR113W, strain HOG1, stronger effect = lower value 0.933 | locus YLR258W, strain gsy2, stronger effect = lower value 0.915 | [11] 0.805 | locus YLR342W, strain FKS1 (second series), stronger effect = lower value 0.809 | locus YLR342W, strain FKS1, stronger effect = lower value 0.92 | locus YLR357W, strain rsc2, stronger effect = lower value 0.985 | locus YLR370C, strain arc18, stronger effect = lower value 0.962 | locus YLR371W, strain rom2, stronger effect = lower value 0.951 | locus YLR384C, strain iki3, stronger effect = lower value 1 | locus YML016C, strain PPZ1, stronger effect = lower value 0.989 | locus YML032C, strain rad52, stronger effect = lower value 0.955 | locus YML120C, strain ndi1, stronger effect = lower value 0.979 | locus YML124C, strain tub3, stronger effect = lower value 0.982 | locus YMR078C, strain ctf18, stronger effect = lower value 0.981 | locus YMR125W, strain sto1, stronger effect = lower value 0.966 | locus YMR129W, stronger effect = lower value 0.996 | locus YMR223W, strain ubp8, stronger effect = lower value 0.941 | locus YMR231W, strain pep5, stronger effect = lower value 0.984 | [12] 0.955 | locus YNL067W, strain RPL9B, stronger effect = lower value 0.931 | [13] 0.96 | locus YNL183C, strain NPR1, stronger effect = lower value 0.9 | locus YNL209W, strain ssb2, stronger effect = lower value 0.967 | locus YNL233W, strain BNI4, stronger effect = lower value 0.873 | locus YNL248C, strain rpa49, stronger effect = lower value 0.935 | locus YNL250W, strain rad50, stronger effect = lower value 0.98 | locus YNL271C, strain bni1, stronger effect = lower value 0.971 | locus YNL298W, strain CLA4, stronger effect = lower value 0.93 | locus YNL322C, strain KRE1 (second series), stronger effect = lower value 0.98 | locus YNR049C, strain mso1, stronger effect = lower value 0.978 | locus YNR052C, strain pop2, stronger effect = lower value 0.964 | locus YOL006C, strain TOP1, stronger effect = lower value 0.724 | locus YOL012C, strain htz1 0.627 | locus YOL147C, strain pex11, stronger effect = lower value 0.956 | locus YOR001W, strain rrp6, stronger effect = lower value 0.955 | locus YOR061W, strain CKA2, stronger effect = lower value 0.979 | locus YOR069W, strain VPS5, stronger effect = lower value 1 | locus YOR070C, strain gyp1, stronger effect = lower value 0.929 | locus YOR080W, strain dia2, stronger effect = lower value 0.986 | locus YOR136W, strain idh2, stronger effect = lower value 0.967 | locus YOR144C, strain elg1, stronger effect = lower value 0.976 | locus YOR231W, strain MKK1, stronger effect = lower value 0.921 | locus YOR265W, strain rbl2, stronger effect = lower value 0.954 | locus YOR316C, strain cot1, stronger effect = lower value 0.967 | [14] 0.994 | locus YPL256C, strain CLN2, stronger effect = lower value 0.972 | locus YPR119W, strain clb2, stronger effect = lower value 0.994 | locus YPR141C, strain kar3, stronger effect = lower value 0.996 | locus YPR167C, strain met16, stronger effect = lower value 0.952 | strain wtn01, stronger effect = lower value 0.936
0.838 (active) and 0.944 (inactive): [6]
